# Assay results published in the supplement of paper PMC3334620.
# In all, about 33,000 sequences were measured (“E-score (-0.5 to 0.5)”: median about -0.035, highest 2% from about 0.35 on). What follows is part of a selection rich in the highest values, with near analogues and random picks from the rest.
# Target: T1, Pdr3 (UniProt P33200)
# T1 sequence: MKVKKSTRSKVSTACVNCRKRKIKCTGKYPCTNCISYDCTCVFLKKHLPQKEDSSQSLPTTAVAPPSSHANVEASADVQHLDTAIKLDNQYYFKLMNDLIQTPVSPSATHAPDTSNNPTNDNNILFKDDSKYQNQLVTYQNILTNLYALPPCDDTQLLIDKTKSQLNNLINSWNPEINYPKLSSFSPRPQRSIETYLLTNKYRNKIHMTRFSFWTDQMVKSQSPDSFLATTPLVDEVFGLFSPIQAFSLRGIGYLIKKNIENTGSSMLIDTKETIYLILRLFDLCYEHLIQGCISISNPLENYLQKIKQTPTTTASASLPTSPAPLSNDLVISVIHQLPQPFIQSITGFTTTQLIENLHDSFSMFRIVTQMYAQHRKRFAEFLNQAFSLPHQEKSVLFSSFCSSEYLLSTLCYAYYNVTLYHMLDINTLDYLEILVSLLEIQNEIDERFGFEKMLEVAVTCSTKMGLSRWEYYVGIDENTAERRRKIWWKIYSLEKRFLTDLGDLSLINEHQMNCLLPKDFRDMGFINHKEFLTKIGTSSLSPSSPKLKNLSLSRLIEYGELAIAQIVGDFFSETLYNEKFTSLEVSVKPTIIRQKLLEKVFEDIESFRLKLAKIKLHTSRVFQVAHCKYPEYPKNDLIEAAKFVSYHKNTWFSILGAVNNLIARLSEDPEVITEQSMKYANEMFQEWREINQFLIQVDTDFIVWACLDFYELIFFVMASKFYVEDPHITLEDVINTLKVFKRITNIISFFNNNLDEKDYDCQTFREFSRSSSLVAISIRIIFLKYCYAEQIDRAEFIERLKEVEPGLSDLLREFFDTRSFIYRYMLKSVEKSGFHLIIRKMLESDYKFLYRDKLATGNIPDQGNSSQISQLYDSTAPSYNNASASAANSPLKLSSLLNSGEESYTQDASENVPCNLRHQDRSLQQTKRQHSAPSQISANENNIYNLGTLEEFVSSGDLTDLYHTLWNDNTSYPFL
# Assay: PBM E-score (8-mer binding enrichment) (E-score (-0.5 to 0.5)); higher = stronger / more preferred TF binding
# Conditions: protein concentration: 200 nM; construct: GST-full length
# Procedure, shortened: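 E-scores (a modified Wilcoxon-Mann-Whitney statistic) were assigned by the Universal PBM Analysis Suite to every ungapped eight-base word pooled with its reverse complement. The input came from universal all-10-mer Agilent arrays made double-stranded by primer extension and probed with GST-tagged yeast transcription factors at about 100-200 nM. Fluorescent anti-GST detected bound protein, and masliner normalised the scans.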
row,Sequence,PBM E-score
1,ATGATCTA,0.0443
2,GCGGATCA,0.296
3,CTCGCAAA,-0.131
4,GTTACCCA,-0.159
5,GGGCGGAA,0.414
6,AATCCGTC,0.314
7,GATTCCGC,0.455
8,AAGGGATT,-0.172
9,CGGGGAAA,0.246
10,CGCCCGGA,0.396
11,ATTAAGAG,-0.0729
12,CGCCCGCG,0.314
13,CGTTAAGA,-0.136
14,ACCCGTTG,0.0389
15,AGGGCCCG,0.182
16,CATGATTA,0.0563
17,CGGGTTCC,0.414
18,AGAACTCA,0.00923
19,GCGGGCCA,0.0261
20,CTTTCTGC,-0.0975
21,TCGCGGCA,0.174
22,GGTATTAC,0.225
23,CACTCATG,-0.257
24,GCCGGAGA,0.244
25,AGCAGACT,-0.189
26,ATTTTCCA,0.122

row,Sequence,PBM E-score
1,TCCGGGCA,0.346
2,ATGTCGAC,0.0706
3,CGGAAACG,0.396
4,ACTGTGAG,-0.0549
5,AACGGTAT,-0.0131
6,CCGGGCTC,0.224
7,ATGCCGGG,0.245
8,CCCGGAGA,0.387
9,CCCCGGTA,0.122
10,TAAGGGTA,-0.262
11,GAAACGGC,0.202
12,CTGGGATA,0.0272
13,CATCCGCA,0.237
14,ATTTTGGC,0.16
15,CGATCTTC,0.0584
16,GTCCGCAC,0.215
17,CGATTCGA,0.143
18,CCTTTCCC,0.235
19,AGGATCTA,-0.352
20,ACCCGGGT,0.446
21,AGATTCCG,0.453
22,AGCGACGG,0.258
23,AGTTCCTA,0.0135
24,AGGCGTAC,-0.182
25,CGGTCGAG,-0.014
26,CAGTCTGC,-0.173

row,Sequence,PBM E-score
1,ACGGATAC,0.368
2,AGCGGATA,0.3
3,AGAGTATA,-0.259
4,TCCGGACA,0.447
5,CTCCGCGC,0.368
6,GGGAACAC,0.183
7,GCGGATAA,0.342
8,CCTCAAGC,-0.113
9,ACCGGATC,0.34
10,CCCACGGC,0.0935
11,GTCCCCGA,0.166
12,CCTCGGAA,0.442
13,CGGGGATC,0.28
14,CAAACGGG,0.184
15,GAGACTCC,0.0113
16,CCGGCAGA,0.229
17,ACCAAATA,0.0784
18,CCACCTTA,-0.0834
19,TTGCGAAA,0.119
20,ACGAGATC,0.00781
21,GCGGAAGC,0.347
22,CCGCCGTC,0.168
23,TCCCGGGA,0.485
24,AGCCATCA,-0.0552
25,AATTCCGG,0.449
26,TAGGGAAA,-0.15

row,Sequence,PBM E-score
1,ACCGGAGC,0.356
2,AAGTTCCC,0.14
3,AACGAGAA,-0.0948
4,CAGTCGGC,0.0494
5,ATGGAAGC,0.179
6,GCGTAGCA,0.0185
7,ACGGACCT,0.275
8,AACGTCAA,-0.146
9,ATGCGGAG,0.0777
10,AGTGACTA,-0.132
11,CCGGATTA,0.385
12,ACCCGGCA,0.256
13,AGGGAAGC,-0.0866
14,ACCGTTGG,0.0171
15,CGGAAATA,0.45
16,CGCCTCCG,0.295
17,CCGTCGGA,0.361
18,CGGGCCCA,0.0442
19,AGCAAGTA,-0.149
20,GTAGCGTA,-0.0161
21,GGGAATTA,0.118
22,CGGGTTCA,0.304
23,CCCGGCGA,0.296
24,ATCCCACC,0.266
25,AATCCCAT,-0.0271
26,AATTCAGC,0.0247

row,Sequence,PBM E-score
1,CCGCGGTA,0.473
2,AGTTCAAT,-0.139
3,ATCCCGTA,0.242
4,AGCCCGGG,0.383
5,CCCTAATA,-0.113
6,GTCCGGCA,0.295
7,CCTCCGGA,0.416
8,ATGGAGCG,0.0393
9,GTCGGAGA,0.173
10,ATGTTCCG,0.48
11,ATGTTCAG,-0.207
12,AACTCCTG,-0.193
13,CCGGGTCA,0.349
14,CTATAAGC,-0.129
15,CGAACGAA,0.0784
16,AGCCGAGC,0.267
17,CTCTCGTA,-0.00771
18,GAATCTCC,0.225
19,CCAGCCTA,-0.182
20,ATTCCGCA,0.379
21,AAAGCTCA,-0.213
22,AATCCTAG,-0.108
23,CAGGAAGG,-0.317
24,AGTCGGAC,0.117
25,ATCAGCGA,-0.0101
26,ACGTCCCG,0.279

row,Sequence,PBM E-score
1,AGATCCGG,0.362
2,CGGAATAC,0.427
3,ACGTGGAA,-0.0114
4,TCGGCCAA,0.12
5,GGGGGAAC,-0.165
6,CGGGCGGC,0.291
7,CGGAGCAG,0.403
8,GCGCGCGA,0.308
9,ACCTCGGC,0.307
10,CCGATCTA,0.0827
11,TAGCCGGA,0.372
12,AGCGGATC,0.374
13,AGGAACAG,-0.195
14,AGGAAACC,0.00802
15,TCGGAACA,0.483
16,CGCCGGTA,0.13
17,ACATTCCT,-0.0606
18,ATCCCGTC,0.311
19,AGGAATCC,0.0872
20,CCCTTCCC,0.0658
21,AACGAACT,-0.245
22,GTCTGACA,0.159
23,AGCTTCCA,0.0336
24,AGAACTCC,0.0347
25,TCACGGAA,0.464
26,ATCCGGGC,0.386

row,Sequence,PBM E-score
1,TGTCGTAA,-0.113
2,GGAACCTA,0.3
3,TATCGAGA,-0.0727
4,CAACCCGG,0.293
5,AAATCCAT,0.17
6,CCAATAGG,-0.154
7,CAGCGGAG,0.274
8,ACAACGGG,0.221
9,GATAGTGC,-0.0798
10,CGGCTAAA,0.183
11,AGGACCCG,0.17
12,CGCGGGCA,0.397
13,CGGCAGCA,0.109
14,CGCTTTGC,0.0905
15,GCAGGATA,-0.0657
16,AACCGGAG,0.326
17,GTCCTCTA,-0.222
18,GACGGAAA,0.43
19,ACCCGGAT,0.31
20,GATCCCAA,0.0388
21,CTTGACAC,-0.222
22,CAGGAACA,-0.0115
23,AATCCGGG,0.354
24,TCGGAAGA,0.359
25,CCCGGAGC,0.39
26,CACCCAGC,-0.0529

row,Sequence,PBM E-score
1,CCGGTCCA,0.0798
2,ACTTGGTG,-0.141
3,CATTCCAG,-0.131
4,CCGCTAGG,0.0934
5,ACGGAGAC,0.321
6,AGAGTAGC,-0.228
7,GGGAATGA,0.219
8,ACGAGGCA,-0.211
9,CGGACGAC,0.196
10,AGCCTTTA,-0.193
11,GTTCCAAA,-0.00321
12,AAAAGTTG,0.00957
13,CCGGACTA,0.333
14,CAAATTGC,0.0819
15,CCCGGGAC,0.451
16,CCGGTGTA,0.153
17,ACCGCGGT,0.4
18,AGGAACGA,-0.1
19,GCAGCTCC,0.144
20,ACCCGCCA,0.0368
21,AGTCCGGC,0.216
22,AACGCGGT,0.1
23,GCGGAAGA,0.393
24,TAACGGTA,0.0452
25,GCGCGCGC,0.388
26,CTCTCGGC,0.118

row,Sequence,PBM E-score
1,GCGTGTCC,0.201
2,GTGGAAGA,-0.0507
3,ATTACGGC,0.0318
4,GACGGACA,0.335
5,TACGGCCA,-0.0624
6,ACGGGACG,0.295
7,AGTTTCCC,0.0499
8,CCGTCCCC,0.166
9,AACTTAAT,0.115
10,AGATCCCG,0.4
11,AGGGCGGG,0.25
12,CCCAGATC,-0.145
13,CCGAGAAA,0.357
14,CAATCCCG,0.392
15,ACTTTCAG,-0.184
16,ACGGCCCG,0.22
17,GTCCGGAA,0.457
18,TTCAGAAA,-0.195
19,TATCGGGA,0.228
